Results published in PubChem BioAssay (EPA / NIEHS).
Where “and” joins values, the source holds several entries; their conditions need not be identical. Identical values can stand only once. Records with an inconclusive call do not appear. A structure can be active in one record and inactive in another. Calls of active or inactive are those of the source. Rule for the calls: active = hit-call score of the fitted dose curve at least 0.9, where 1 is the maximum; inconclusive = response in the unintended direction; inactive = score below 0.9.

target: Agonist Androgen Response Element (ARE), AR (gene 367) (UniProt P10275); assay: OT_AR_ARELUC_AG_1440: Odyssey Thera (OT) 24-hour CHO-K1 Luciferase Assay for Agonist Androgen Response Element (ARE) (AID 2283379)
Sequence (P10275 whole entry, looked up): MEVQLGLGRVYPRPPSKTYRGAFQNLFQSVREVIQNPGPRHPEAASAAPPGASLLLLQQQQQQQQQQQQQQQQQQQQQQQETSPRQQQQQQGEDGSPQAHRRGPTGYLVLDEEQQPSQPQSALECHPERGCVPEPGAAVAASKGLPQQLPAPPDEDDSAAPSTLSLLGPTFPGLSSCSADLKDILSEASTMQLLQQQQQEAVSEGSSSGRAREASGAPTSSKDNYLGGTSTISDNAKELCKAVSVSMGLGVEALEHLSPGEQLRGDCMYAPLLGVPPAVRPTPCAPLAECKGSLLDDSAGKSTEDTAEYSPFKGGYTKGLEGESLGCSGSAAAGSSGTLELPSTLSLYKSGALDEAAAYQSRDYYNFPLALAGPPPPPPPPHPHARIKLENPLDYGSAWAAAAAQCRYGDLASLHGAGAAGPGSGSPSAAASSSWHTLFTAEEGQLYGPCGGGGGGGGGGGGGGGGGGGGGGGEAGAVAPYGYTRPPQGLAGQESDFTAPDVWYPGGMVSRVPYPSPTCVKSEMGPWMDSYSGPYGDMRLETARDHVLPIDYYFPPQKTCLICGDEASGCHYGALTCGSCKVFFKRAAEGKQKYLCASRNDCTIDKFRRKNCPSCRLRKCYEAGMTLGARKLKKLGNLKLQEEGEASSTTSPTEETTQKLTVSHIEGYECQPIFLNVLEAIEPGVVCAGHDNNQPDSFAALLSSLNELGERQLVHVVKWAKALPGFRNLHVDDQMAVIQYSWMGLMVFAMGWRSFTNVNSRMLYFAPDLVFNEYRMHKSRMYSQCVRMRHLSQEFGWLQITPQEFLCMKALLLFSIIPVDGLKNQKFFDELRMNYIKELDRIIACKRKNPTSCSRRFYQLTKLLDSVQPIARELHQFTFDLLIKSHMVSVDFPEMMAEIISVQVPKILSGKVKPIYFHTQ
Procedure: OT_AR_ARELUC_AG_1440 is a cell-based, single-readout assay that uses CHO-K1, a chinese hamster ovary cell line, with measurements taken at 24 hours after chemical dosing in a 384-well plate.OT_AR_ARELUC_AG_1440 is one of one assay component(s) measured or calculated from the OT_AR_ARELUC_AG_1440 assay. It is designed to make measurements of luciferase induction, a form of inducible reporter, as detected with bioluminescence signals by Luciferase technology.Data from the assay component OT_AR_ARELUC_AG_1440 was analyzed into 1 assay endpoint. This assay endpoint, OT_AR_ARELUC_AG_1440, was analyzed in the positive analysis fitting direction relative to DMSO as the negative control and baseline of activity. Using a type of inducible reporter, measures of receptor for gain-of-signal activity can be used to understand the reporter gene at the pathway-level as they relate to the gene AR. Furthermore, this assay endpoint can be referred to as a primary readout, because the performed assay has only produced 1 assay endpoint. To generalize the intended target to other relatable targets, this assay endpoint is annotated to the nuclear receptor intended target family, where the subfamily is steroidal.
To identify AR agonists, CHO-K1 cells are seeded into a white-walled/white-bottom 384-well plate, followed by treatment with compounds of interest or controls for 24 hours. A luciferase assay mix containing D-luciferin and ATP in PBS is then added to the cells and luminescence quantified on a Luminoskan (Thermo Scientific) luminometer. Modulation of this assay is quantified as an increase in mean luminescence intensity relative to vehicle controls. To evaluate specificity of the AR / ARE-luc assay, several known AR agonists, AR antagonists, and ER-selective compounds were also tested in 5-pt concentration-response format in a minimum of 7 assay plates. OT determined the reproducibility of DHT-induced AR/ARE-luc transcriptional activation with a total of seven 384-well plates run on 2 different days, for 24-h time frames. A minimum of 3 replicate wells were analyzed for each sample with 14 replicate wells for vehicle controls. Luminescence data were captured on the Luminoskan luminometer.

Question: Which outcome does the source give for `CCOC(=O)COc1cc(-n2ncc(C(F)(F)F)c(C)c2=O)c(F)cc1Cl` here?
Answer: inactive

Question: How did the outcome turn out when `CCCOC(=O)c1ccc(C(=O)OCCC)nc1` was run?
Answer: inactive

Question: With `CCSC(=O)N(CC(C)C)CC(C)C` as the compound, how does the outcome read?
Answer: inactive

Question: How did the outcome turn out when `C[C@]12CC[C@@H]3c4ccc(O)cc4C[C@@H](CCCCCCCCCS(=O)CCCC(F)(F)C(F)(F)F)[C@H]3[C@@H]1CC[C@@H]2O` (some centres undefined) was run?
Answer: inactive

Question: What about the AC50 of the same compound?
Answer: 548 nM (active)

Question: How did the outcome turn out when `O=C(O)C1(C(=O)Nc2ccc(Cl)cc2Cl)CC1` was run?
Answer: inactive

Question: How did the outcome turn out when `CSC(=O)c1cccc2nnsc12` was run?
Answer: inactive

Question: Which outcome does the source give for `CC1(C)C(C=C(Cl)Cl)C1C(=O)OCc1cccc(Oc2ccccc2)c1` (centres undefined) here?
Answer: inactive

Question: For `Cc1nn(C)c(Oc2ccccc2)c1C=NOCc1ccc(C(=O)OC(C)(C)C)cc1`, which outcome is on record?
Answer: inactive

Question: How did the outcome turn out when `CCCCOCCOCCOCc1cc2c(cc1CCC)OCO2` was run?
Answer: inactive

Question: With `N#CSCSc1nc2ccccc2s1` as the compound, how does the outcome read?
Answer: inactive

Question: `O=C(c1ccccc1)C1CCCCC1` was tested. Which AC50 did it give?
Answer: 527 nM (active)

Question: And the outcome?
Answer: inactive

Question: `CCCN(CCC)C(=O)SCC` was tested. Which outcome did it give?
Answer: inactive

Question: What does the source list for `O=C(c1ccc(O)cc1O)c1ccc(O)cc1O`?
Answer: AC50: 722 nM (active) and 29.3 µM (active); outcome: inactive

Question: Which outcome does the source give for `COC(=O)CSc1cc(N=c2sc(=O)n3n2CCCC3)c(F)cc1Cl` here?
Answer: inactive

Question: Which outcome does the source give for `CC(C)(c1ccc(O)cc1)c1ccc(O)cc1` here?
Answer: inactive

Question: How did the outcome turn out when `c1ccc2[nH]c(-c3cscn3)nc2c1` was run?
Answer: inactive
